Screening data (PubChem BioAssay)
A selection: hits, their analogues and other compounds. The true share with any hit is near 2.6%.
M18AAP inhibitor: blocks P. falciparum M18 aspartyl aminopeptidase | AID 1822 | inhibition, % at 7.35 µM | recombinant PfM18AAP, H-Glu-NHMec fluorogenic cleavage | 1.2% of 290,000 active;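 active = inhibition above the campaign mean inhibition over all tested compounds plus 3 SD, cut at about 28% in these data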;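 note: 0% = plate median of test compound wells and 100% = 2 mM ZnCl2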
ABHD5 PLIN5 PPI: inhibitors of human ABHD5-perilipin-5 interaction; Q00G26+Q8WTS1; Split G. princeps luciferase complementation, luminescence, 4 h; inhibition, % at 4 µM; 0.78% of 360,000 active; AID 602281;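 active = inhibition above the mean inhibition across every tested compound plus 3 SD, cut at about 22% in these data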;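 note: 0% = DMSO only wells and the 100% control is not disclosed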
Target sequence (Q00G26 whole entry, looked up): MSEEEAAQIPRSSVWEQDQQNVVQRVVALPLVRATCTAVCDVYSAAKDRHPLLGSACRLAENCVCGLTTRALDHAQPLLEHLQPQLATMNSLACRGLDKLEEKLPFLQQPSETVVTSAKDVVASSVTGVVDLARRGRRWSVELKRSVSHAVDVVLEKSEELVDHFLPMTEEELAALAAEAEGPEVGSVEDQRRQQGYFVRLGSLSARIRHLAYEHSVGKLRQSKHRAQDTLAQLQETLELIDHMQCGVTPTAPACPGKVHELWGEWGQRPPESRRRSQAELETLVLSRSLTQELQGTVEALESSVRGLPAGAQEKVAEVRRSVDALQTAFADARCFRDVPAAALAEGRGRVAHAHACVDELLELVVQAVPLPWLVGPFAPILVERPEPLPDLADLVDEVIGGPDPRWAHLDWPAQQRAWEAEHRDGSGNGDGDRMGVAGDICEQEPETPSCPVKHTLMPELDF
Target sequence (Q8WTS1 whole entry, looked up): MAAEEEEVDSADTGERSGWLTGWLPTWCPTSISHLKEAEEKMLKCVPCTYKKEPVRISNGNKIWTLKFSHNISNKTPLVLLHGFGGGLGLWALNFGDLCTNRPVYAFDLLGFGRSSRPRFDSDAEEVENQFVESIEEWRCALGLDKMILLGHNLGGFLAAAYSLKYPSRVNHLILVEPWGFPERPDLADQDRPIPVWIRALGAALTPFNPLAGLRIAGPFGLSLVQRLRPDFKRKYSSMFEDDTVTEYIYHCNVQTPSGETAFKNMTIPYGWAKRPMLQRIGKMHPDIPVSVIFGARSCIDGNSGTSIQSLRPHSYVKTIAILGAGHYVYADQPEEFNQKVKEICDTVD
Platelet DG rel: platelet dense granule release activity; inhibition, %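 (compounds screened at 7.5 µM in platelet-rich plasma)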; 0.22% of 300,000 active; human platelet-rich plasma, SFLLRN dense granule ATP release, luminescence;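 active = mean replicate score, as percent of positive control, at or above 50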
Rce1 inhib: inhibitors of yeast Ras-converting enzyme | 0.27% of 290,000 active | calls only | yeast membranes, quenched prenylated peptide cleavage fluorescence | AID 2563;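 active = fall in fluorescence gain of 50% or more versus controls, with final raw signal at or below 3038400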;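 note: plate controls were neutral control wells for no effect and wells lacking membranes for full effect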
Exocytosis inh: blocks lytic granule exocytosis | TALL-104 LAMP-1 surface exposure, flow cytometry; cells stimulated with thapsigargin and PMA | inhibition, % at 10 µM | 0.66% of 360,000 active | AID 651702;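 active = inhibition above about 55%, limit read from the data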
Granule exo CP1: lytic granule exocytosis inhibition; shares compounds with Exocytosis inh; 11% of 1,500 active; TALL-104 cells, LAMP-1 externalization, flow cytometry; stimulated with PMA plus thapsigargin; inhibition, % at 10 µM; in the data active = inhibition above about 60%;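 note: 0% = stimulated vehicle wells and 100% = unstimulated wells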
* hit, by the source's call.

What do the screens show for `N#C/C(=C/c1ccccc1)C(=O)NCc1ccccc1`?
M18AAP inhibitor: -1.2; ABHD5 PLIN5 PPI: 14.8; Platelet DG rel: 0.5; Rce1 inhib: inactive; Exocytosis inh: -2.7

How did CCCOc1ccc(Oc2nc(-c3ccncc3)nc3ccccc23)cc1 do in these assays?
M18AAP inhibitor: 0.3; ABHD5 PLIN5 PPI: 4.6; Platelet DG rel: 8.0; Rce1 inhib: inactive; Exocytosis inh: 93.7*; Granule exo CP1: -13.8

What do the screens show for `O=[N+]([O-])c1ccc(/C=N/Nc2ccnc3cc(Cl)ccc23)o1`?
M18AAP inhibitor: 14.3; ABHD5 PLIN5 PPI: 4.1; Platelet DG rel: -7.2; Rce1 inhib: inactive; Exocytosis inh: 55.0

Results for O=C(c1ccco1)N1CCN(c2c(-c3ccccc3)c3cc(Cl)ccc3[nH]c2=O)CC1 ?
M18AAP inhibitor: 1.3; ABHD5 PLIN5 PPI: 13.5; Platelet DG rel: -4.2; Rce1 inhib: inactive; Exocytosis inh: -4.6

Results for Cc1ccc(N2C(=O)CC(Sc3nccc(C)n3)C2=O)cc1 (stereo not given) ?
M18AAP inhibitor: -5.9; ABHD5 PLIN5 PPI: 0.1; Platelet DG rel: 1.4; Rce1 inhib: inactive; Exocytosis inh: 15.0

How did CCOC(=O)c1c(NC(=O)c2ccn(CC)n2)sc2c1CCC2 do in these assays?
M18AAP inhibitor: 7.5; ABHD5 PLIN5 PPI: -6.4; Platelet DG rel: -7.9; Rce1 inhib: inactive; Exocytosis inh: 79.6*; Granule exo CP1: -3.3

How did COC(=O)c1c(NC(=O)c2nc3ccccc3s2)sc2c1CC(C)(C)NC2(C)C do in these assays?
M18AAP inhibitor: 5.7; ABHD5 PLIN5 PPI: -2.9; Platelet DG rel: 13.8; Rce1 inhib: inactive; Exocytosis inh: 67.2*; Granule exo CP1: 85.2*

What do the screens show for `COc1ccc(CN2CCN(C(=O)c3cccc4ccccc34)CC2)cc1Br`?
M18AAP inhibitor: 4.8; ABHD5 PLIN5 PPI: 5.0; Platelet DG rel: 1.9; Rce1 inhib: inactive; Exocytosis inh: 3.7

Results for COC(=O)c1c(NC(=O)c2ccc(C(=O)c3ccccc3)cc2)sc2c1CC(C)(C)NC2(C)C ?
ABHD5 PLIN5 PPI: -0.4; Exocytosis inh: 67.4*; Granule exo CP1: 63.4*

What do the screens show for `C[C@H](CO)N1C[C@H](C)[C@@H](CN(C)C(=O)NC2CCCCC2)Oc2ccc(NS(C)(=O)=O)cc2C1=O`?
ABHD5 PLIN5 PPI: 1.9; Exocytosis inh: 73.4*; Granule exo CP1: 0.0

How did CCOC(=O)c1c(CSCc2ccccc2)oc2ccc(O)c(CN(C)C)c12 do in these assays?
M18AAP inhibitor: 2.8; ABHD5 PLIN5 PPI: 15.1; Platelet DG rel: 4.6; Rce1 inhib: inactive; Exocytosis inh: 85.0*; Granule exo CP1: 36.0

Results for CCc1cccc(C)c1NC(=O)COC(=O)CCn1c(C)csc1=O ?
ABHD5 PLIN5 PPI: 3.0; Exocytosis inh: -3.5

How did CC(C)NC(=O)N(C)C[C@H]1Oc2c(NC(=O)Nc3ccc(C(F)(F)F)cc3)cccc2C(=O)N([C@H](C)CO)C[C@@H]1C do in these assays?
ABHD5 PLIN5 PPI: 15.6; Exocytosis inh: 60.0*; Granule exo CP1: -4.0

How did COC(=O)c1ccc(N2C(c3cc(OC)cc(OC)c3)=Cc3ccc(-c4cnc(OC)nc4)cc3C2CC(=O)C2CC2)cc1 (stereo not given) do in these assays?
ABHD5 PLIN5 PPI: 0.4; Exocytosis inh: -0.1

How did COc1cc(NC(=O)C/C(C)=N/NC(=O)Cc2ccccc2)c(OC)cc1Cl do in these assays?
M18AAP inhibitor: -3.8; ABHD5 PLIN5 PPI: 12.9; Platelet DG rel: 6.3; Rce1 inhib: inactive; Exocytosis inh: 2.7

Results for CC[C@@H](C)[C@@H]1CN([C@@H](CN2CCC[C@H]2CN2C(N)=NC[C@H]2C(C)C)C(C)C)C(=N)N1CCc1ccc(Cl)c(Cl)c1 ?
ABHD5 PLIN5 PPI: 18.2; Exocytosis inh: 0.8

What do the screens show for `Cc1ccc(SC[C@H](c2ccccc2)N2CCN(CCc3ccccc3)CCC2=O)cc1`?
ABHD5 PLIN5 PPI: 6.1; Platelet DG rel: 4.6; Rce1 inhib: inactive; Exocytosis inh: 59.0*; Granule exo CP1: -11.3

Results for O=S1(=O)CCOC[C@H](CC2CCCCC2)N1Cc1ccccc1 ?
M18AAP inhibitor: 0.6; ABHD5 PLIN5 PPI: -1.2; Platelet DG rel: -3.4; Rce1 inhib: inactive; Exocytosis inh: 7.3

Results for N=c1c(C(=O)NCc2ccc(F)cc2)cc2c(=O)n3ccccc3nc2n1CC1CCCO1 (stereo not given) ?
M18AAP inhibitor: 11.6; ABHD5 PLIN5 PPI: 9.2; Platelet DG rel: -5.8; Rce1 inhib: inconclusive; Exocytosis inh: 4.2

How did CCn1c(O)c(/C=N/N=C/c2ccc(OC)cc2)c2cc(C3=NNC(=O)CC3)ccc21 do in these assays?
M18AAP inhibitor: 7.5; ABHD5 PLIN5 PPI: -7.5; Platelet DG rel: -1.7; Rce1 inhib: inactive; Exocytosis inh: 3.2

Results for CCn1c(C)nc2cc(S(=O)(=O)N3CCCCC3)ccc21 ?
M18AAP inhibitor: 3.8; ABHD5 PLIN5 PPI: 3.5; Platelet DG rel: -0.9; Rce1 inhib: inactive; Exocytosis inh: -1.7

What do the screens show for `CCn1nnnc1NC(=O)c1cccc(OC)c1`?
M18AAP inhibitor: 4.9; ABHD5 PLIN5 PPI: -1.5; Platelet DG rel: 2.3; Exocytosis inh: 3.8

How did CN(C)CCCN1C(=O)c2cccc3c([N+](=O)[O-])ccc(c23)C1=O do in these assays?
M18AAP inhibitor: 1.9; ABHD5 PLIN5 PPI: -1.9; Exocytosis inh: 57.0*; Granule exo CP1: 8.7

Results for O=C(CCN1CCN(c2ccccc2)CC1)c1ccc(Cl)cc1 ?
M18AAP inhibitor: -17.0; ABHD5 PLIN5 PPI: 4.3; Platelet DG rel: -4.5; Rce1 inhib: inactive; Exocytosis inh: 79.2*; Granule exo CP1: 50.2

Results for C=CCn1c2ccccc2c2nnc(SCCCn3c(=O)[nH]c4ccccc43)nc21 ?
M18AAP inhibitor: -9.8; ABHD5 PLIN5 PPI: 5.9; Exocytosis inh: 66.7*; Granule exo CP1: 12.1

Results for Clc1ccc(OCCCNCc2ccccc2)c2ccccc12 ?
M18AAP inhibitor: -8.1; ABHD5 PLIN5 PPI: 9.5; Platelet DG rel: -5.5; Exocytosis inh: 99.4*; Granule exo CP1: 6.4

What do the screens show for `Cc1cc(OCCCC(=O)Nc2cccc(-n3cnnn3)c2)ccc1Cl`?
M18AAP inhibitor: -2.5; ABHD5 PLIN5 PPI: -0.6; Platelet DG rel: -3.9; Rce1 inhib: inactive; Exocytosis inh: 66.3*; Granule exo CP1: -11.6

Results for CCn1nc(C)cc1C(=O)NC1CCCc2c1cnn2-c1cc(F)cc(F)c1 (stereo not given) ?
M18AAP inhibitor: 0.4; ABHD5 PLIN5 PPI: 5.5; Platelet DG rel: -2.4; Rce1 inhib: inactive; Exocytosis inh: 5.2

What do the screens show for `CC1CCN(C2=NC(=O)/C(=C/c3ccccc3F)S2)CC1`?
M18AAP inhibitor: 2.5; ABHD5 PLIN5 PPI: 8.7; Platelet DG rel: 7.5; Rce1 inhib: inactive; Exocytosis inh: 13.1

How did C/C(=N\Nc1ccc(Cl)c(Cl)c1)c1ccc(-n2ccnc2)cc1 do in these assays?
M18AAP inhibitor: 3.6; ABHD5 PLIN5 PPI: 5.8; Platelet DG rel: -12.4; Rce1 inhib: inactive; Exocytosis inh: -0.5

Results for COc1ccc(NC(=O)N(C2CCCCC2)C2CCN(C(C)C)CC2)c(OC)c1 ?
M18AAP inhibitor: 1.3; ABHD5 PLIN5 PPI: 6.8; Platelet DG rel: -1.6; Rce1 inhib: inactive; Exocytosis inh: 70.2*; Granule exo CP1: -11.9

How did Cc1ccnc2nc(NC(=O)c3ccco3)nn12 do in these assays?
M18AAP inhibitor: 0.2; ABHD5 PLIN5 PPI: 5.9; Platelet DG rel: -2.4; Rce1 inhib: inactive; Exocytosis inh: 0.4
